# Reference: PubChem BioAssay (EPA / NIEHS)
# Results filed as inconclusive are left out. Some structures have more than one record in an assay (separate samples or runs), and their calls can disagree. The source made the active and inactive calls. Rule for the calls: active = hit-call score of the fitted dose curve at least 0.9, where 1 is the maximum; inconclusive = response in the unintended direction; inactive = score below 0.9.
# Assays:
# [1] = ACEA_ER_AUC_viability: ACEA Biosciences xCELLigence Real-Time Cell Analysis on Estrogen Receptor Agonism for Viability (AID 2283782);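 note: continuous compound exposure with impedance area under curve over 80 h; hit means loss of impedance signal meaning reduced cell growth or viability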
# How it was run: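 T-47D human breast cells in phenol red-free RPMI1640 with 10% charcoal-stripped FBS were dosed with an 8-point 1:4 dilution series from 100 uM top final concentration, in duplicate. Impedance-based growth was followed for 80 h; AUC analysed versus DMSO.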
# AR (gene 367) [2] = biological target: AR (gene 367) (UniProt P10275); test: ACEA_AR_agonist_80hr: ACEA Biosciences xCELLigence Real-Time Cell Analysis on Androgen Receptor Agonism for Proliferation (AID 2283783);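 note: hits increase impedance growth signal above DMSO baseline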
# How it was run: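 22Rv1 human prostate cancer cells were seeded after preconditioning in assay medium and monitored overnight, then dosed in an eight-point 1:4 dilution series from 100 uM (≤0.5% DMSO). Impedance-based growth was read at 80 h, gain-of-signal versus DMSO.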
# AR (gene 367) [3] = biological target: AR (gene 367) (UniProt P10275); test: ACEA_AR_antagonist_80hr: ACEA Biosciences xCELLigence Real-Time Cell Analysis on Androgen Receptor Antagonism for Proliferation (AID 2283787);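 note: hits lower the impedance growth signal relative to DMSO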
# How it was run: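 Impedance readout (RT-CES), 80 h post-dose; loss-of-signal vs DMSO baseline. 22Rv1 cells in assay medium. Compounds: 8-pt 1:4 series, max 100 uM final, up to 0.5% DMSO; n = 2.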
# AR (gene 367), sequence (P10275 whole entry, looked up): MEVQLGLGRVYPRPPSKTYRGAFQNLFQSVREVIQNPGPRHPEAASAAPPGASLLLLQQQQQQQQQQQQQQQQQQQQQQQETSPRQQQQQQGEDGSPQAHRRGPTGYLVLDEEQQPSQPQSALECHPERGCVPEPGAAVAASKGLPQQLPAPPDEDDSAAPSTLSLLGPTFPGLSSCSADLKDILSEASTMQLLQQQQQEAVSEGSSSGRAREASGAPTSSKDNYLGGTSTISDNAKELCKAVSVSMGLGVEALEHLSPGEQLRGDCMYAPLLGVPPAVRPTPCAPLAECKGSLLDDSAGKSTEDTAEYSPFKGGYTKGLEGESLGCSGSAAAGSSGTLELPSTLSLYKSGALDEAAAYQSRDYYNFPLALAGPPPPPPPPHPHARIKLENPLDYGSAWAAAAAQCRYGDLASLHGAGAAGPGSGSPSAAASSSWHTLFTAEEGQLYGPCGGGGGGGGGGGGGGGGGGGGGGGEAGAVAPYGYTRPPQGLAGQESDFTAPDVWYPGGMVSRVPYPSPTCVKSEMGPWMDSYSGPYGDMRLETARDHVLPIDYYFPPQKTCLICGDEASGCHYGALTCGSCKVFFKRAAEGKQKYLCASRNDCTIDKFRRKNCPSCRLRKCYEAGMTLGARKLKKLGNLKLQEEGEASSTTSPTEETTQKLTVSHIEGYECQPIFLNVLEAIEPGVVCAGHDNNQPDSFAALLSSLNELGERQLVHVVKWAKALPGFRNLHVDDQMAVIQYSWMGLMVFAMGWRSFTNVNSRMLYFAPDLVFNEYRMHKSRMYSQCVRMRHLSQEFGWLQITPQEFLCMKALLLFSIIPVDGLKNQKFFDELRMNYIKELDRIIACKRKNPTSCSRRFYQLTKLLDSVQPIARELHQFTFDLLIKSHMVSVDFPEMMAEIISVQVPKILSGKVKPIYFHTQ
structure (smiles),measurement,setting,value
CCCCCCCCN(C)CCCCCCCC,outcome,[1],inactive
same,outcome,AR (gene 367) [2],inactive
same,outcome,AR (gene 367) [3],inactive
CCOC(=O)O[C@H](C)OC(=O)c1ccc2c(c1)cc(C(=O)NC1CCN(C(C)C)CC1)n2Cc1cc(-c2ccc(Cl)s2)on1,AC50,[1],5.33 µM (active)
COCC(C)OCC(C)OCC(C)O (stereo not given),outcome,[1],inactive
same,outcome,AR (gene 367) [2],inactive
same,outcome,AR (gene 367) [3],inactive
O=C(OCCCCCCOC(=O)c1ccccc1)c1ccccc1,outcome,[1],inactive
NC(=O)c1nc(-c2cccc(-c3cc(F)ccc3OCC(F)(F)C(F)(F)F)c2)n[nH]1,AC50,[1],94 µM (active)
same,outcome,AR (gene 367) [2],inactive
same,AC50,AR (gene 367) [3],18.4 µM (active)
CN(C)C(=O)C1(N2CCCCC2)CCN(CC[C@@]2(c3ccc(Cl)c(Cl)c3)CN(C(=O)c3ccccc3)CCO2)CC1,AC50,[1],10.3 µM (active)
same,AC50,AR (gene 367) [3],13.6 µM (active)
CC1(C)NC(=O)N(c2ccc([N+](=O)[O-])c(C(F)(F)F)c2)C1=O,outcome,[1],inactive
O=c1c(-c2ccc(O)cc2)coc2cc(O)cc(O)c12,outcome,AR (gene 367) [2],inactive
same,AC50,AR (gene 367) [3],65.1 µM (active)
CN(C)c1ccc(C(=C2C=CC(=[N+](C)C)C=C2)c2ccc(N(C)C)cc2)cc1,AC50,[1],5.4 µM (active)
same,AC50,AR (gene 367) [3],0.167 µM (active)
Cc1cc(F)ccc1-c1cc(N2CC[C@@H](O)[C@H]2CO)ncc1N(C)C(=O)C(C)(C)c1cc(C(F)(F)F)cc(C(F)(F)F)c1,AC50,AR (gene 367) [3],6.76 µM (active)
NCc1cccc(C2CCN(C(=O)c3ccc(C#Cc4ccccc4F)o3)CC2)c1,AC50,[1],7.73 µM (active)
same,outcome,AR (gene 367) [2],inactive
same,AC50,AR (gene 367) [3],23.5 µM (active)
O=C(O)Cn1c(=O)n(Cc2ccc(Br)cc2F)c(=O)c2ccc(Cl)cc21,outcome,[1],inactive
same,outcome,AR (gene 367) [3],inactive
Cc1occc1C(=O)Nc1ccc(C(=O)N2CCC(F)(F)/C(=C\C(=O)N3CCC(N4CCCCC4)CC3)c3ccccc32)cc1,outcome,AR (gene 367) [2],inactive
same,AC50,AR (gene 367) [3],42.3 µM (active)
CCCCOC(=O)c1ccc(O)cc1,AC50,AR (gene 367) [3],67.9 µM (active)
CCN(Cc1cccc(S(=O)(=O)O)c1)c1ccc(C(=C2C=CC(=[N+](CC)Cc3cccc(S(=O)(=O)O)c3)C=C2)c2ccccc2S(=O)(=O)[O-])cc1,outcome,[1],inactive
Cc1cccc2ccccc12,outcome,[1],inactive
CCCCCCCCOC(=O)c1cc(O)c(O)c(O)c1,AC50,[1],10 µM (active)
O=C(Nc1ccc(Cl)cc1)Nc1ccc(Cl)c(Cl)c1,AC50,[1],18.7 µM (active)
same,outcome,AR (gene 367) [2],inactive
same,AC50,AR (gene 367) [3],5.97 µM (active)
CCCCCc1ccc(N)cc1,AC50,[1],50 µM (active)
same,outcome,[1],inactive
